{"source": "ChEMBL document CHEMBL3988442", "about": "“University of Dundee, Small-Polar-MMV Screening Library” (2021)", "note": "Among all 48,000 compounds or so, about 13,000 (27%) showed an effect of 50% or more. The list shows a part of the results."}
{"system": "Wolbachia pipientis", "experiment": "Anti-Wolbachia Cell-Based Screen", "type": "functional", "design": "scale not given: in the data most compounds retested in dose-response had high values", "conditions": "5 µM", "units": {"Percent Effect": "%"}}
{"smiles": "Cc1cc(CN(C)C2CCCN(Cc3noc(C)n3)C2)on1", "note": "(centres undefined)", "Percent Effect": 4.561}
{"smiles": "Cc1cnn(CCC(=O)N2C[C@H]3CC[C@@H]2CN(CC(=O)N(C)C)C3)c1", "Percent Effect": -5.732}
{"smiles": "CCOc1cccc2c1OCC(C(=O)NS(=O)(=O)Cc1ccccc1)=C2", "Percent Effect": -3.971}
{"smiles": "COc1ccc(F)c(CN2CCC3(CCC(=O)N(CC(N)=O)C3)CC2)c1", "Percent Effect": 10.55}
{"smiles": "Cc1n[nH]c(C)c1NC(=O)CN1CCn2c(nnc2C(C)C)C1", "Percent Effect": -1.446}
{"smiles": "CC(C)SCc1cccc(NC2CCN(C)C2=O)c1", "note": "(centres undefined)", "Percent Effect": -2.094}
{"smiles": "Cn1c(=O)cc(C(=O)NC(Cc2ccsc2)c2cccnc2)[nH]c1=O", "note": "(centres undefined)", "Percent Effect": 175.1}
{"smiles": "CCc1nccn1CCC(=O)N1CC[C@@H](c2sccc2C)[C@H](O)C1", "Percent Effect": -1.934}
{"smiles": "c1ccc(CCN2CCCC2c2ccnc(Nc3ncccn3)n2)cc1", "note": "(centres undefined)", "Percent Effect": 212.6}
{"smiles": "CCn1nnc2c1C(COCC(=O)N(C)C)CN(Cc1ccoc1)C2", "note": "(centres undefined)", "Percent Effect": 95.43}
{"smiles": "c1coc(CNCC2Cn3nncc3CO2)c1", "note": "(centres undefined)", "Percent Effect": 91.63}
{"smiles": "CC[C@@H]1N(Cc2nccs2)CCC[C@]12CCC(=O)N2C.O=C(O)C(F)(F)F", "Percent Effect": 109.2}
{"smiles": "O=C(O)C(F)(F)F.O=C(O)C(F)(F)F.O=C(c1ccncc1)N1CC[C@@H]2[C@@H](CC1)OCCN2c1cccnc1", "Percent Effect": -4.707}
{"smiles": "CCNC(=O)NC(C)(C)C(=O)NCCc1csc2ccccc12", "Percent Effect": 9.687}
{"smiles": "CCOCC(=O)N1CCC(C(O)c2ccc(F)cc2)CC1", "note": "(centres undefined)", "Percent Effect": -2.843}
{"smiles": "CCCc1nnc(N2CCC(N3CCCC3)CC2)o1", "Percent Effect": 13.58}
{"smiles": "CN(CC(=O)N1CCN(c2ncccn2)CC1)c1ccc(Cl)cn1", "Percent Effect": -31.13}
{"smiles": "CCC1CN(C(=O)Nc2cnc3c(cnn3C(C)C)c2)CCO1", "note": "(centres undefined)", "Percent Effect": 6.429}
{"smiles": "Cc1cc(CN2CCN(C(=O)C3CCC3)[C@@H]3CS(=O)(=O)C[C@@H]32)ccc1F", "Percent Effect": -7.739}
{"smiles": "CC(=O)N1CCCC2(C1)CN(c1nncs1)CCO2.O=C(O)C(F)(F)F", "note": "(centres undefined)", "Percent Effect": 117}
{"smiles": "CN(Cc1ccco1)Cc1ccccc1CNC(=O)c1cnc[nH]1", "Percent Effect": -12.45}
{"smiles": "Cc1noc([C@@H]2C[C@H]3CN(Cc4scnc4C)C[C@H]3O2)n1.O=C(O)C(F)(F)F", "Percent Effect": -4.188}
{"smiles": "CNC(=O)CCc1cccc(C2CCCN(c3cc(C)ncn3)C2)n1", "note": "(centres undefined)", "Percent Effect": 97.41}
{"smiles": "CC(=O)c1cccc(NC(=O)CN2CCCC(C3OCCO3)C2)c1", "note": "(centres undefined)", "Percent Effect": 1.142}
{"smiles": "O=C1CO[C@H]2CN(Cc3ccc4c(c3)OCO4)C[C@H]2N1", "Percent Effect": -13.01}
{"smiles": "CC(C)(C)CN1CCC(c2nccnc2Nc2cnccn2)CC1", "Percent Effect": 104.1}
{"smiles": "CN(C)C[C@@H]1OC[C@H]2CN(Cc3ccoc3)CC[C@H]21.O=C(O)C(F)(F)F.O=C(O)C(F)(F)F", "Percent Effect": 10.46}
{"smiles": "Cc1cccc(CN2CCCC(O)(CNCCN3CCCCC3)C2=O)c1", "note": "(centres undefined)", "Percent Effect": -21.92}
{"smiles": "Cc1cnn(CCNCc2nc(-c3ccsc3)oc2C)c1", "Percent Effect": -10.22}
{"smiles": "Cc1cccc(C(=O)NCCNS(=O)(=O)c2cccs2)c1C", "Percent Effect": -10.16}
{"smiles": "CC(C)(C)n1ncc2c(=O)n(CC(=O)NCCc3ccccc3)cnc21", "Percent Effect": 21.71}
{"smiles": "O=C(CN1CCOC1=O)N1CCc2nnc(Cc3ccccc3)n2CC1", "Percent Effect": 1.802}
{"smiles": "CCN(CC)c1ccc2ccc(C(=O)NC3CC3)cn12", "Percent Effect": -16.69}
{"smiles": "CCNC(c1cccnc1)c1ccc(F)c(F)c1", "note": "(centres undefined)", "Percent Effect": -4.502}
{"smiles": "CN(C)C(CNC(=O)NCCc1cccc(O)c1)c1ccco1", "note": "(centres undefined)", "Percent Effect": 7.876}
{"smiles": "CN(Cc1cscn1)C1CCN(C(=O)OC(C)(C)C)CC1", "Percent Effect": -0.6066}
{"smiles": "CN(Cc1ccco1)Cc1cncc2c1CCN(c1ncccn1)C2.Cl.Cl", "Percent Effect": 2.734}
{"smiles": "CS(=O)(=O)CCn1ccc(NCc2ccc(C#N)cc2)n1", "Percent Effect": 4.656}
{"smiles": "CC(C)CCC(C)NC(=O)c1ccc(OCC(N)=O)cc1", "note": "(centres undefined)", "Percent Effect": -5.752}
{"smiles": "N#Cc1cnn(-c2ccc(C(=O)Nc3ccccn3)cc2)c1N", "Percent Effect": 2.958}
{"smiles": "O=C(Cc1ccsc1)N1C[C@@H]2COC[C@]2(COc2cccnc2)C1", "Percent Effect": 95.21}
{"smiles": "COc1ccccc1C(=O)N1CCCC1c1nncn1CC(C)C", "note": "(centres undefined)", "Percent Effect": 2.233}
{"smiles": "CC1(C)OCC(CNC(=O)c2cnn(-c3ccc(Cl)cc3)c2N)O1", "note": "(centres undefined)", "Percent Effect": -2.312}
{"smiles": "O=S(=O)(N1CCN(CC2CC2)CC1)N1CCCC1c1ccco1", "note": "(centres undefined)", "Percent Effect": 8.161}
{"smiles": "Cc1nn(C)c(C)c1C1COCCN1C(=O)c1ccccc1", "note": "(centres undefined)", "Percent Effect": -4.407}
{"smiles": "CC(c1cccc(-c2nccn2CCc2cn[nH]c2)c1)N(C)C", "note": "(centres undefined)", "Percent Effect": 8.832}
{"smiles": "O=C(NCCO)Nc1cccc(Cl)c1SC(F)F", "Percent Effect": 0.2889}
{"smiles": "CCOc1ncccc1NC(=O)NC1CCCN(S(C)(=O)=O)C1", "note": "(centres undefined)", "Percent Effect": 87.05}
{"smiles": "CCO[C@H]1CN(C)C[C@@H]1NC(=O)c1c[nH]nc1C1CCCCC1", "Percent Effect": -8.959}
{"smiles": "Cc1nc(C)n(CC2CCCN2Cc2cscn2)n1", "note": "(centres undefined)", "Percent Effect": -0.8371}
{"smiles": "CNc1cnc(CC2COCCN(Cc3cccc(C)n3)C2)cn1", "note": "(centres undefined)", "Percent Effect": 107}
{"smiles": "COc1ccc(C)cc1CC(=O)NS(=O)(=O)c1ccc(C(N)=O)cc1", "Percent Effect": 115.9}
{"smiles": "COc1ccc(CCC(C)Nc2cccc(SC)c2)cc1", "note": "(centres undefined)", "Percent Effect": 100.8}
{"smiles": "CNC(=O)C1CCCCN1C(=O)c1n[nH]c(=O)c2ccccc12", "note": "(centres undefined)", "Percent Effect": 98.92}
{"smiles": "Cc1ccc(CN2C[C@H](C(=O)N3CCCCO3)[C@@H]3CCO[C@@H]3C2)o1.O=C(O)C(F)(F)F", "Percent Effect": -4.524}
{"smiles": "Cc1cc(NC(=O)CN(CC(C)O)c2ccccc2)on1", "note": "(centres undefined)", "Percent Effect": -1.303}
{"smiles": "COc1ccc2nc(O)c(CN(C)Cc3ncc[nH]3)cc2c1", "Percent Effect": -3.339}
{"smiles": "CC(C)c1ccc(/C=C/CC(=O)NC2CCN(C(N)=O)C2)cc1", "note": "(centres undefined)", "Percent Effect": -19.1}
{"smiles": "Cc1cnc(N(C)CCCc2cnn(C)c2)nc1N(C)C", "Percent Effect": 116.9}
{"smiles": "Cc1nnc(NC(=O)NCc2ccc(OC3CCCC3)nc2)s1", "Percent Effect": 94.72}
{"smiles": "CNc1ncc(-c2csc(NC(=O)C[C@H]3COCCN3)n2)cn1.Cl", "Percent Effect": 71.35}
{"smiles": "CCN(C(=O)CN1CCCC1c1cc(C)no1)c1ccccc1C", "note": "(centres undefined)", "Percent Effect": -1.91}
{"smiles": "CCc1ccc2nc(C)cc(C(=O)N3C[C@H]4CCC[C@@]4(CO)C3)c2c1", "Percent Effect": -46.54}
{"smiles": "COc1ccc(OCCC(=O)N2CCCC2Cn2cccn2)cc1", "note": "(centres undefined)", "Percent Effect": 116.7}
{"smiles": "Cc1cc(C)n(-c2cc(N3CCN(C(=O)C(C)(C)C)CC3)nc(C)n2)n1", "Percent Effect": -2.343}
{"smiles": "O=C(NC1CCS(=O)(=O)c2ccccc21)c1cccs1", "note": "(centres undefined)", "Percent Effect": 3.993}
{"smiles": "Cc1nc2cc(C(=O)N3C[C@@H](C(=O)O)[C@H](C4CC4)C3)ccc2[nH]1", "Percent Effect": -4.344}
{"smiles": "CC(C)(C)n1ncc2c1NC(=O)CC2c1ccc(OCC(N)=O)cc1", "note": "(centres undefined)", "Percent Effect": -0.952}
{"smiles": "O=C(NC1COC2(CCN(Cc3ccccn3)CC2)C1)c1ccccn1.O=C(O)C(F)(F)F", "note": "(centres undefined)", "Percent Effect": -3.603}
{"smiles": "Cc1cc(-c2nn3c(C(C)C)nnc3s2)on1", "Percent Effect": 113.9}
{"smiles": "COCCC(=O)N1CCn2cc(CN3CCN(C)CC3)nc2C1.O=C(O)C(F)(F)F.O=C(O)C(F)(F)F", "Percent Effect": -0.4638}
{"smiles": "c1ccc2oc(CN3CCCC3Cn3cncn3)nc2c1", "note": "(centres undefined)", "Percent Effect": 131.5}
{"smiles": "O=C1NCCO[C@H]2CN(C(=O)Cc3ccco3)CC[C@@H]12", "Percent Effect": -15.97}
{"smiles": "Cc1ccc(C(=O)N(C)C)cc1NC(=O)COCC1CC1", "Percent Effect": -15.5}
{"smiles": "O=S(=O)(NCCCn1ccc2ccccc21)N1CCCCC1", "Percent Effect": -18.64}
{"smiles": "C[C@@H]1CN(C2(C(=O)N3CC[C@H](O)C3)Cc3ccccc3C2)C[C@H](C)O1", "Percent Effect": 3.055}
{"smiles": "COCCN(C(=O)c1nc(-c2ccco2)sc1C)C1CC1", "Percent Effect": 4.119}
{"smiles": "Cc1ccc(CNC(=O)Cn2ncc3c2c(C)nn3C)cc1", "Percent Effect": 2.775}
{"smiles": "CN(C)CCC1CCCCN1Cc1cnc(-c2ccccn2)nc1", "note": "(centres undefined)", "Percent Effect": -28.12}
{"smiles": "Cc1cc(C)nc(N2CCc3ccc(OC(F)F)cc3C2)n1", "Percent Effect": 7.415}
{"smiles": "Cn1ncc2c1C(COCC1CC1)CN(c1ncc(F)cn1)C2", "note": "(centres undefined)", "Percent Effect": 102.8}
{"smiles": "Cc1noc([C@H]2C[C@@H]3CCN(c4nnc(C)s4)C[C@H]3O2)n1.O=C(O)C(F)(F)F", "Percent Effect": 107.3}
{"smiles": "CCC(C)N(Cc1c[nH]c(C)n1)Cc1ccccc1Cl", "note": "(centres undefined)", "Percent Effect": 9.271}
{"smiles": "Cc1cnn(CC2CCCCN2C(=O)c2cccc3c2OCO3)c1", "note": "(centres undefined)", "Percent Effect": -2.775}
{"smiles": "N#Cc1cccc(CN2Cc3nccn3CC(CN3CCCC3)C2)c1.O=C(O)C(F)(F)F.O=C(O)C(F)(F)F", "note": "(centres undefined)", "Percent Effect": 90.25}
{"smiles": "CCn1cc(CN2CCC(CCC(=O)Nc3ccccc3Cl)CC2)cn1", "Percent Effect": 5.103}
{"smiles": "O=C(Cc1ccc2c(c1)CCC2)NCCNc1ncccn1", "Percent Effect": 11.75}
{"smiles": "NC(=O)Cn1ccnc1C1CCCN(Cc2ccccc2OC(F)F)C1", "note": "(centres undefined)", "Percent Effect": -1.119}
{"smiles": "Cc1csc(C2CCCCN2C(=O)CN(C)C2CC2)n1", "note": "(centres undefined)", "Percent Effect": 3.375}
{"smiles": "CCc1nc(C)c([C@H]2CN(C)C[C@@H]2C(=O)NCc2ccccc2OC)[nH]1", "Percent Effect": -8.879}
{"smiles": "Cn1cc(NC(=O)c2cccc(Cl)c2)c(=O)n(C)c1=O", "Percent Effect": -1.289}
{"smiles": "CC1=C[C@@H](CN2CCN(C)CC2)[C@H](C(C)C)C[C@H]1Cc1nnc(C)o1", "Percent Effect": -4.667}
{"smiles": "O=C(CNC(=O)c1c(F)cccc1Cl)Nc1ccc(F)cn1", "Percent Effect": -31.04}
{"smiles": "CN(Cc1ccncc1)C(=O)c1ccc(F)c(NS(C)(=O)=O)c1", "Percent Effect": 4.431}
{"smiles": "Cc1nnc(SCCC(=O)N(C)Cc2ccc(F)cc2Cl)[nH]1", "Percent Effect": 5.698}
{"smiles": "CC(=O)N1CCN(C(=O)c2cnn(-c3ccccc3Cl)c2)CC1", "Percent Effect": -0.729}
{"smiles": "CCNC(=O)c1ccc2ccc(N(CC)CC)n2c1", "Percent Effect": 1.029}
{"smiles": "Cc1ccc(CNC2(Cc3cc(-c4cccc(O)c4)on3)COC2)o1", "Percent Effect": -8.459}
{"smiles": "COCC(=O)N1CC[C@@H]2CN(Cc3cccnc3)S(=O)(=O)[C@@H]2CC1", "Percent Effect": 104.6}
